# D3 antag – qHTS of D3 Dopamine Receptor Antagonist: qHTS | D(3) dopamine receptor (Homo sapiens), P35462 | actives 2.5% (n = 360,000) | D3R cells, DiscoveRx beta-arrestin luminescence, antagonist mode; active compounds read low | max response, negative = inhibition, % | AID 652054, 2013; in the data active means max response below about -50%; inconclusive means no clear call, values can overlap the other calls; further: on the % scale 0 is the no-effect control and ±100 the full control effect
#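 Cells expressing the human receptor were seeded at 1500 cells/well, incubated overnight at 37 degrees C in 5% CO2, then exposed to library compounds with dopamine controls for 90 minutes at 37 degrees C before luminescent detection.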
# DRD3 agonist – qHTS of D3 Dopamine Receptor Agonist: qHTS; D(3) dopamine receptor (Homo sapiens), P35462; max activation, %; D3R DiscoveRx beta-arrestin cells, luminescence, 90 min; actives 0.58% (n = 410,000); in the data active means max activation above about 30%; further: 0% is about no effect
#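 Cells at 1500/well, incubated overnight, then treated with pinned compounds (dopamine as control) for 90 min at 37 degrees C. DiscoveRx reagent added for 30 - 60 minutes at room temperature; luminescence read.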
# ClpP mod – qHTS Assay for Activators of ClpP; purified B. subtilis ClpP, FRET peptide cleavage, 20 min; Potency, µM (top dose mostly 57.5 µM), for inactives: at the top dose activity change, negative = active; actives 1.9% (n = 340,000); active means well fitted falling curve with a large enough effect; inconclusive means small, poorly fitted or top-dose-only effect; inactive means no such curve, though single readings can be large or run the other way; further: potency means the concentration at half of the fitted maximal effect; the source files actives as falling curves though it sought activators and does not explain the sign; nearly all actives have a fitted effect of over 65% in size
#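 FRET quenching reversal measured ClpP activation: 10 microg/mL B. subtilis ClpP at pH 8 with the FRET-FV decapeptide, read at 430 nm after 320 nm excitation. The 20-min minus 0-min signal was scaled between DMSO/no-enzyme wells and ADEP (5.8 microM final).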
# DT40 TDP1 no CPT – qHTS for Inhibitors of human tyrosyl-DNA phosphodiesterase 1 (TDP1): qHTS in cells in absence of CPT | DT40 Tdp1-/- hTDP1 cells, no CPT, ATP luminescence, 48 h | Potency, µM (titrated, usually from 46.2 µM), for the others: top-dose activity change, negative = growth inhibition, actives largely listed as inhibitors | actives 15% (n = 420,000); further: potency means the concentration at half of the fitted maximal effect; on the % scale 0 is the no-effect control and ±100 the full control effect; nearly all actives have a fitted effect of over 55% in size
#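 Compound effects on proliferation are scored in DT40 Tdp1-/-;hTDP1 cells in the absence of CPT. ATP levels (CellTiter-Glo luminescence) are recorded after a ≥48 hr, 37 °C incubation.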
# IL-1B inflam inh – qHTS for Inhibitors of Inflammasome Signaling: IL-1-beta AlphaLISA Primary Screen; AID 743279, 2014; THP-1 LPS/ATP IL-1B secretion, AlphaLISA, 16 h; active compounds read low; actives 4.7% (n = 360,000); activity change, % at 57.5 µM; in the data active means activity change below about -50%; inconclusive means mostly about -30% to -49%; further: on the % scale 0 is the no-effect control and ±100 the full control effect
#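 Secreted IL-1B measured by AlphaLISA bead assay after 16 h compound exposure of THP-1 cells; compounds (final up to 57.5 uM) added 1 h before LPS (250 ng/mL) and ATP (1.25 mM) stimulation; lower signal means less secretion.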
# TDP1 cell CPT – qHTS for Inhibitors of human tyrosyl-DNA phosphodiesterase 1 (TDP1): qHTS in cells in presence of CPT; chicken DT40 Tdp1-/-;hTDP1 cells + 20 nM CPT, ATP luminescence, 48 h; Potency, µM (top dose mostly 46.2 µM), without a hit: at the top dose activity change, negative = growth inhibition, usual class: inhibitors; actives 12% (n = 420,000); AID 686979, 2013; further: potency means the concentration at half of the fitted maximal effect; on the % scale 0 is the no-effect control and ±100 the full control effect; nearly all actives have a fitted effect of over 55% in size
#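 Cell growth measured by CellTiter-Glo luminescence after a minimum 48 h, 37 C compound exposure with 20 nM CPT in Tdp1-knockout DT40 cells stably expressing hTDP1, seeded 400/well; qHTS titration format.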
# An asterisk follows results filed as active; u = inconclusive; x = no result given. Shown are actives, neighbours in structure and some others; about 21% of the full set was active somewhere. Unless noted, the call rests on the fitted dose curve; in most records, active means well fitted inhibition curve with a large enough effect; inconclusive means small, poorly fitted or top-dose-only effect; inactive means flat fitted curve, though single readings scatter.
SMILES,D3 antag,DRD3 agonist,ClpP mod,DT40 TDP1 no CPT,IL-1B inflam inh,TDP1 cell CPT
O=C(Nc1cccc(-c2cn3cccnc3n2)c1)c1ccco1,7.9,-22.3,-3.6%,-14.2%,4.0,5.4%
CC(C)(C)OC(=O)CNC(=O)c1nc[nH]c1C(=O)NCc1ccccc1,2.2,6.4,-4.6%,-16.4%,19.1,u
CCc1ccc(Cn2nnc3c(=O)[nH]c(C4CCCN(C(=O)c5cccc(Cl)c5)C4)nc32)cc1 (stereo not drawn),x,5.0,-2.1%,u,x,u
COc1ccccc1C(=O)Nc1c(-c2ccccc2)nc2ccccn12,6.2,12.3,x,u,-9.3,23.1µM*
CC(C)CC(=O)NC(c1ccccc1Cl)c1c(O)ccc2ccccc12 (stereo not drawn),-1.0,-3.1,u,-112.2%,-68.4*,u
CCC(=O)c1ccc(OC(=O)N2CCOCC2)cc1,13.5,0.9,0.6%,2.6%,-3.1,5.7%
Nc1nonc1-n1nnc(C(=O)N/N=C/c2cccc(F)c2)c1CN1CCCCCC1,49.6,0.1,3.0%,0.2%,1.1,1.1%
CC(C)COC(=O)N1CCCCC1c1cc(C(=O)NCc2ccccc2)no1 (stereo not drawn),13.1,-3.4,-0.1%,u,-10.3,18.4µM*
c1cc2nc(C34CC5CC(CC(C5)C3)C4)[nH]c2cn1,-14.9,-5.9,-2.5%,-14.6%,0.0,u
CCOC(=O)C(=O)c1c(-c2ccccc2)nc2ccccn12,-0.6,-3.6,x,u,-0.5,u
COc1cc(C(=O)OCC(=O)N2CCN(C(C)=O)CC2)ccc1OCC(C)C,-6.1,-6.3,-2.3%,-5.6%,18.3,8.4%
Cc1ccccc1C(=O)NC(=S)NC1CCSC1=O (stereo not drawn),5.7,-4.3,-0.7%,-18.9%,-4.5,20.2%
O=C(Nc1ccc(Cl)cc1)c1ccc2c(c1)N(Cc1ccccc1)CCS2,x,3.6,4.1%,u,x,14.6µM*
Cc1ccc(NC(=O)CCCCCCCCCCC2COCCO2)c(C)c1 (stereo not drawn),61.1,-8.5,1.6%,18.4µM*,1.2,20.6µM*
CN(C(=O)c1cccc(NC(=O)C2CCCN(C(=O)OC(C)(C)C)C2)c1)C1CCC1 (stereo not drawn),1.2,-24.6,0.0%,16.4µM*,u,20.6µM*
O=C(OCc1ccccc1)N1CCC2CC1c1c(Cl)cccc12 (stereo not drawn),22.4,-1.8,1.4%,18.4µM*,-9.2,u
Cc1ccc(-c2n[nH]c3c2C(c2ccc(C(C)(C)C)cc2)NC3=O)cc1 (stereo not drawn),x,3.3,-2.5%,-5.8%,x,-4.0%
COc1ccc(Nc2cnn(-c3nc4ccccc4s3)c(=O)c2Cl)cc1,-18.0,-2.9,0.4%,4.11µM*,-81.2*,2.06µM*
O=CN1CCCN(C(=O)CC2C(=O)NCCN2Cc2cccc(Oc3ccccc3)c2)CC1 (stereo not drawn),-9.0,-18.8,-8.9%,21.5%,18.1,-14.2%
Cc1ccc(NC(=O)NCCc2c(C)nn(C)c2C)c(Cl)c1,x,-3.1,-1.1%,-24.7%,x,-7.7%
Cn1c(/C=C/c2cccc([N+](=O)[O-])c2)nc2ccccc2c1=O,3.9,1.9,1.0%,1.2%,-14.2,-25.1%
CC(=O)Nc1ccc(C(=O)CCl)cc1,2.2,-3.3,3.4%,2.06µM*,-103.8*,1.46µM*
CCCCN1C(=O)C(O)(CC(=O)c2ccc(C(C)(C)C)cc2)c2ccccc21 (stereo not drawn),x,2.5,1.6%,14.6µM*,x,20.6µM*
O=C(NCC(c1cccnc1)N1CCN(c2ccc(F)cc2)CC1)OCc1ccccc1 (stereo not drawn),0.0,-5.7,-1.9%,14.6µM*,-16.7,u
CCN(CC)c1ccc(NC2CC(=O)N(CCc3ccc(OC)cc3)C2=O)cc1 (stereo not drawn),0.6,4.0,x,14.6µM*,-10.5,13µM*
SMILES,D3 antag,DRD3 agonist,ClpP mod,DT40 TDP1 no CPT,IL-1B inflam inh,TDP1 cell CPT
COc1ccc(C(C#N)=C2C=C(Cl)C(=NO)C=C2Cl)cc1,-5.3,-14.2,1.8%,2.59µM*,-5.9,3.26µM*
COc1cc(S(=O)(=O)N(CCc2ccccc2)Cc2cccs2)ccc1-n1cnnn1,-4.9,-2.7,-0.2%,-21.0%,7.6,-22.3%
Cc1cccc(N2CCN(C(=O)CN3C(=O)CSc4c3c(C)nn4-c3ccccc3)CC2)c1C,x,8.0,-2.0%,u,x,u
COc1cc(C23CCCN(CCC(C(C)(C)C)C2)C32OCCO2)cc(OC)c1OC (stereo not drawn),-18.8,-0.6,5.4%,23.1µM*,-2.2,u
Cc1nnc2sc(SCc3cccc(Cl)c3)nn2c1=O,3.9,2.4,x,u,-99.7*,-7.7%
O=C(Nc1ccc(Br)cc1)c1cc(S(=O)(=O)NC2CCCC2)ccc1F,x,-5.3,-3.5%,20.6µM*,x,23.1µM*
O=C(C1CCCN1S(=O)(=O)c1ccc(Cl)c(Cl)c1)N1CCCCC1 (stereo not drawn),0.0,-6.1,1.6%,16.4µM*,6.5,18.4µM*
COc1ccc(-c2nn(C)c3sc(C(=O)N4CCOCC4)cc23)cc1OC,8.7,1.1,-8.3%,u,-19.9,-17.0%
CCCN1Cc2cccc(C(N)=O)c2C1=O,8.5,3.5,-0.3%,u,41.2,8.2µM*
Cc1csc2c(N3CCN(C(=O)Nc4ccccc4)CC3)ncnc12,-1.9,12.4,-2.0%,16.4µM*,u,9.2µM*
Nc1ccc2ccccc2c1N=Nc1ccccc1,-1.3,-6.0,x,u,u,u
COc1cccc(NC(=O)NC(C)C2CC3CCC2C3)c1 (stereo not drawn),3.6,1.0,x,-4.6%,3.3,11.6%
CCn1c(NC(=O)C2CCCCC2)nc2ccccc21,0.2,-2.8,0.2%,13µM*,-11.9,18.4µM*
COc1cccc(N(Cc2nnc3n2CCCCC3)C(=O)Nc2cccc(Cl)c2)c1,x,0.2,-3.2%,-18.8%,x,-23.2%

# Screening results (PubChem BioAssay)
